# From PubChem BioAssay (EPA / NIEHS)
# Several values for one entry are separate records, joined by “and”; a condition that tells them apart may be missing. Identical values can stand only once. Results filed as inconclusive are left out. More than one record can exist for a structure, and the calls need not agree. Activity calls are given as the source filed them. How the source made its calls, unless noted: active means hit-call score of the fitted dose curve at least 0.9, where 1 is the maximum; inconclusive means response in the unintended direction; inactive means score below 0.9.
# What was measured:
# [1] = target: Nuclear receptor subfamily 1 group I member 2 (Mus musculus) (UniProt O54915); assay: ATG_mPXR_XSP2: Attagene TRANS-FACTORIAL Multi-Species (XSP1) HepG2 Assay for mouse Pregnane X Receptor (PXR) (AID 2283831)
# Sequence of Nuclear receptor subfamily 1 group I member 2 (Mus musculus) (O54915 whole entry, looked up, the tested form may be a part): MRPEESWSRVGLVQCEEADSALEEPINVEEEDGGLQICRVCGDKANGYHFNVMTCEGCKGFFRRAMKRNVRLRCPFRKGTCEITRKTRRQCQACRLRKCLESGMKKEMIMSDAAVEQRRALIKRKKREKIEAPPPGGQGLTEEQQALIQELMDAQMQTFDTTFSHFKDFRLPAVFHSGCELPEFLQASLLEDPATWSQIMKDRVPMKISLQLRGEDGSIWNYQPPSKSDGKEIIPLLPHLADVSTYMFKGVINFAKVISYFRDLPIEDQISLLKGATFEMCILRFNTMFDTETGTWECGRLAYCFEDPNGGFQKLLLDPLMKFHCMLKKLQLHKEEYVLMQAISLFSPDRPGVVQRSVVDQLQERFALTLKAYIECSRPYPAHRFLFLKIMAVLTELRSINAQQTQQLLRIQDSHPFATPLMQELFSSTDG
# Outline: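 HepG2 cells transiently transfected with GAL4-UAS reporter units expressing chimeric NR-GAL4 proteins; reporter mRNA measured 24 h after dosing by RT-PCR with 6-FAM labelling and capillary electrophoresis, gain of signal relative to DMSO.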
# [2] = target: zebrafish Thyroid Hormone Receptor alpha (TRa), thraa (gene 30670) (UniProt Q98867); assay: ATG_zfTRa_XSP2: Attagene TRANS-FACTORIAL Multi-Species (XSP1) HepG2 Assay for zebrafish Thyroid Hormone Receptor alpha (TRa) (AID 2283832);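 further: actives raise zebrafish TRa-Gal4 reporter transcript above DMSO baseline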
# Sequence of zebrafish Thyroid Hormone Receptor alpha (TRa), thraa (gene 30670) (Q98867 whole entry, looked up, the tested form may be a part): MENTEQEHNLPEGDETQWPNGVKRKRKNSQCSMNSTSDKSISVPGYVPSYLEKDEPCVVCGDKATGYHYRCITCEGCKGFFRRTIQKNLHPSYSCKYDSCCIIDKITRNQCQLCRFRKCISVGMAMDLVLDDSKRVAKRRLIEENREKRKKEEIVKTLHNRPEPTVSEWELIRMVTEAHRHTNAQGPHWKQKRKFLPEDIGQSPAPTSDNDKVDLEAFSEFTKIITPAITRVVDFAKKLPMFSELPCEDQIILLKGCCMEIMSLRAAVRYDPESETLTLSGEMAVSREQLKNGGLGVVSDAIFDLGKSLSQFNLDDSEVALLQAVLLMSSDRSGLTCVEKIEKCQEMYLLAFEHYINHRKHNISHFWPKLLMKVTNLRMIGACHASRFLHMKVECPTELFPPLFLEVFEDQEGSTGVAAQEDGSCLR
# Outline: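 Chimeric zebrafish TRa-Gal4 activity read in transfected human HepG2 as GAL4-UAS reporter transcripts, 24 h post-dose, via RT-PCR with labeled primer extension and capillary electrophoresis. Medium also carries 3 nM 6-alpha-fluorotestosterone and 1.5 nM norgestrel; DMSO baseline.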
# [3] = test system: zebrafish Peroxisome Proliferator-activated Receptor gamma (PPARg), gene 557037; assay: ATG_zfPPARg_XSP2: Attagene TRANS-FACTORIAL Multi-Species (XSP2) HepG2 Assay for zebrafish Peroxisome Proliferator-activated Receptor gamma (PPARg) (AID 2283833);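 further: actives increase reporter signal over DMSO so AC50 reflects activation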
# Outline: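 HepG2 cells transiently transfected with GAL4-UAS reporter units expressing a zebrafish PPARg–GAL4 chimera; compound exposure 24 h. Reporter mRNA quantified by RT-PCR with fluorescent labelling and capillary electrophoresis; gain of signal fitted relative to DMSO baseline.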
# [4] = test system: turtle Thyroid Hormone Receptor, alpha (TRa), gene 101949057; assay: ATG_trTRa_XSP2: Attagene TRANS-FACTORIAL Multi-Species (XSP1) HepG2 Assay for turtle Thyroid Hormone Receptor, alpha (TRa) (AID 2283834);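 further: hits raise reporter mRNA over the DMSO baseline so AC50 marks activators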
# Outline: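 HepG2 cells transiently transfected with multiplexed GAL4-UAS reporter units expressing chimeric NR-Gal4 proteins were dosed for 24 hours. Reporter mRNA was quantified by RT-PCR with 6-FAM labelling and capillary electrophoresis, gain of signal scored against DMSO.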
# [5] = ATG_M_61_XSP2: Attagene TRANS-FACTORIAL Multi-Species (XSP2) HepG2 Assay for M61 Transcription Factor (Internal Marker) (AID 2283835; active means hit-call score of the fitted dose curve at least 0.9, where 1 is the maximum; inactive means score below 0.9;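 further: active means a rise in signal above the DMSO baseline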)
# Outline: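 Internal background marker, read as RT-PCR/capillary-electrophoresis reporter mRNA 24 h post-dose in transiently transfected HepG2 cells. Androgen receptor stimulated with 3 nM 6-alpha-fluorotestosterone plus 1.5 nM norgestrel; gain of signal versus DMSO analysed.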
# [6] = target: zebrafish Thyroid Hormone Receptor beta (TRb), thrb (gene 30607) (UniProt Q9PVE4); assay: ATG_zfTRb_XSP2: Attagene TRANS-FACTORIAL Multi-Species (XSP1) HepG2 Assay for zebrafish Thyroid Hormone Receptor beta (TRb) (AID 2283836)
# Sequence of zebrafish Thyroid Hormone Receptor beta (TRb), thrb (gene 30607) (Q9PVE4 whole entry, looked up, the tested form may be a part): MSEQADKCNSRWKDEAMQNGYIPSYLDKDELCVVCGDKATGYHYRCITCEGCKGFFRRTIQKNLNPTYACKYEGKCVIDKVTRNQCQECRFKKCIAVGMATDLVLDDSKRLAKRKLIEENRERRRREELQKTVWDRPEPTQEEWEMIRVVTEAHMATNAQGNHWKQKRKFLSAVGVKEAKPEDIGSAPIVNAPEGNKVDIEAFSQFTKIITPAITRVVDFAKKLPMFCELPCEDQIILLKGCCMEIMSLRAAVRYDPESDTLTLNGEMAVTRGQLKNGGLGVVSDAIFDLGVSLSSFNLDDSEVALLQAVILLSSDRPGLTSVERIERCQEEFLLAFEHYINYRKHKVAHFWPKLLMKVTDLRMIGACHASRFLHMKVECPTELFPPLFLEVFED
# Outline: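 Reporter transcripts measured by RT-PCR, 6-FAM labelling, HpaI digestion and capillary electrophoresis after 24 h chemical exposure. Human HepG2 cells carry an exogenous zebrafish TRb-GAL4 chimera; medium included 3 nM 6-alpha-fluorotestosterone plus 1.5 nM norgestrel.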
# [7] = target: human Thyroid hormone Receptor alpha (TRa), THRA (gene 7067) (UniProt P10827); assay: ATG_hTRa_XSP2: Attagene TRANS-FACTORIAL Multi-Species (XSP2) HepG2 Assay for human Thyroid hormone Receptor alpha (TRa) (AID 2283838)
# Sequence of human Thyroid hormone Receptor alpha (TRa), THRA (gene 7067) (P10827 whole entry, looked up, the tested form may be a part): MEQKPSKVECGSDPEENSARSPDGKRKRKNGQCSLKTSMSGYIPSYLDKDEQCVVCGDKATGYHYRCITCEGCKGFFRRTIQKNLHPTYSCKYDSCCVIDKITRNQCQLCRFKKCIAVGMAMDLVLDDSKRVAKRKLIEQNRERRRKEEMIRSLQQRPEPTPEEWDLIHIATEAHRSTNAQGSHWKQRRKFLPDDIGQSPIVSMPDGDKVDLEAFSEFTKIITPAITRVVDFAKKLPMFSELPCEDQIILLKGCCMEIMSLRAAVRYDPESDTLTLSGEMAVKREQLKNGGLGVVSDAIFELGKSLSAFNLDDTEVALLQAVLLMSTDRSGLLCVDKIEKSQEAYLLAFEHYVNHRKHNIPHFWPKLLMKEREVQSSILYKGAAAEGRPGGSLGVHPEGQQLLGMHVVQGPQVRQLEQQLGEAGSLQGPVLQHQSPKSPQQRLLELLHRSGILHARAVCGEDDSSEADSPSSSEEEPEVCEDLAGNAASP
# Outline: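 Reporter transcripts were read by RT-PCR with fluorescent primer extension, HpaI digestion and capillary electrophoresis. These came from HepG2 cells carrying multiplexed TRa-Gal4 TRANS constructs, harvested 24 hours after dosing. The medium also held 6-alpha-fluorotestosterone (3 nM) and norgestrel (1.5 nM), and increases were fitted against DMSO.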
# [8] = target: human Thyroid hormone Receptor beta (TRb), THRB (gene 7068) (UniProt P10828); assay: ATG_hTRb_XSP2: Attagene TRANS-FACTORIAL Multi-Species (XSP2) HepG2 Assay for human Thyroid hormone Receptor beta (TRb) (AID 2283840);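 further: actives raise reporter mRNA so potency reflects agonist-like gain of signal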
# Sequence of human Thyroid hormone Receptor beta (TRb), THRB (gene 7068) (P10828 whole entry, looked up, the tested form may be a part): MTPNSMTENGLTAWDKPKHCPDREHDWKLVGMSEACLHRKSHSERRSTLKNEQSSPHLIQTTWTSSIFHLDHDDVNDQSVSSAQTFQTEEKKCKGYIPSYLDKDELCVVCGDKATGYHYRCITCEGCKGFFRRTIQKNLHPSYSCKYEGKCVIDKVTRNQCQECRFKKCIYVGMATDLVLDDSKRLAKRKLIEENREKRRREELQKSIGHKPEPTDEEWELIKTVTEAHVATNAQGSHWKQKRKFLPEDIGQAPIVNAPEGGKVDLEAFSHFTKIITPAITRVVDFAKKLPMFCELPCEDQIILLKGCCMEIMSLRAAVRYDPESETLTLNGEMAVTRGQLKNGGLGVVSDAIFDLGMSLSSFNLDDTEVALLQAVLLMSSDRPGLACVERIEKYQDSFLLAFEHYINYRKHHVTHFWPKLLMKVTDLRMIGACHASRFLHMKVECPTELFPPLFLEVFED
# Outline: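 HepG2 cells were transiently transfected with GAL4-UAS multiplexed reporter units expressing chimeric NR-Gal4 proteins, dosed 24 h; reporter mRNA was quantified by RT-PCR, fluorescent labeling, HpaI digestion and capillary electrophoresis, fitted for gain of signal versus DMSO.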
# [9] = test system: Sodium/Iodide Symporter (NIS), SLC5A5 (gene 6528); assay: CPHEA_Stoker_NIS_Inhibition_RAIU: CPHEA's Radioactive Iodide Uptake (RAIU) Assay for Sodium/Iodide Symporter (NIS) Inhibition, Stoker and Laws Labs (AID 2283841)
# Outline: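 Test chemicals, six concentrations from 0.001 to 100uM in 0.5% DMSO, were co-incubated with carrier-free 125I (final 329pM) on hNIS-HEK293T-EPA monolayers in pH 7.4 HEPES-buffered HBSS. Plates stood 2 hours at room temperature, then were washed cold and counted.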
# [10] = CPHEA_Stoker_NIS_Cytotoxicity: Cytotoxicity Assessment for CPHEA's Radioactive Iodide Uptake (RAIU) Assay for Sodium/Iodide Symporter (NIS) Inhibition, Stoker and Laws Labs (AID 2283897);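 on AC50: active means loss of ATP signal versus DMSO meaning cytotoxicity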
# Outline: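 Viability in hNIS-HEK293T-EPA cells is scored as a drop in luciferase-detected ATP following 2-hour room-temperature exposure (0.001–100uM; triplicate wells, three cell passages), with DMSO as negative control.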
# [11] = ATG_XTT_Cytotoxicity_XSP2: Cytotoxicity Assessment in the Attagene TRANS-FACTORIAL Multi-Species (XSP2) HepG2 Assay (AID 2283837)
# Outline: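 XTT-based cell number read-out in human HepG2 liver cells carrying transfected reporter units, measured 24 h after chemical dosing. Activity is signal loss versus DMSO baseline.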
structure (smiles),measurement,setting,value
Oc1cc(Cl)ccc1Oc1ccc(Cl)cc1Cl,AC50,[1],11.1 µM (active)
same,outcome,[2],inactive
same,outcome,[3],inactive
same,AC50,[4],4.84 µM (active)
same,outcome,[5],inactive
same,outcome,[6],inactive
same,outcome,[7],inactive
same,AC50,[8],4.77 µM (active)
CCOC1Oc2ccc(OS(C)(=O)=O)cc2C1(C)C (centres undefined),outcome,[9],inactive
same,outcome,[10],inactive
CC1(c2ccc(Oc3ccccc3)cc2)OC(=O)N(Nc2ccccc2)C1=O (centres undefined),outcome,[9],inactive
same,AC50,[10],5.4 µM (active)
ClC1C(Cl)C(Cl)C(Cl)C(Cl)C1Cl (centres undefined),outcome,[9],inactive
same,outcome,[10],inactive
CC(C)(C)C(O)/C(=C\c1ccc(Cl)cc1Cl)n1cncn1 (centres undefined),AC50,[1],1.24 µM (active) and 1.41 µM (active)
same,outcome,[2],inactive
same,outcome,[3],inactive
same,outcome,[4],inactive
same,outcome,[5],inactive
same,outcome,[6],inactive
same,AC50,[11],100 µM (active)
same,outcome,[7],inactive
same,outcome,[8],inactive
same,AC50,[9],35.9 µM (active)
same,AC50,[10],50 µM (active)
COP(=S)(OC)Oc1ccc([N+](=O)[O-])cc1,AC50,[1],41.4 µM (active)
same,outcome,[1],inactive
same,outcome,[2],inactive
same,outcome,[3],inactive
same,outcome,[4],inactive
same,outcome,[6],inactive
same,outcome,[11],inactive
same,outcome,[7],inactive
same,outcome,[8],inactive
C[C@H]1[C@H](c2ccc(Cl)cc2)SC(=O)N1C(=O)NC1CCCCC1,outcome,[9],inactive
same,outcome,[10],inactive
CC(C)OC(=O)Nc1cccc(Cl)c1,outcome,[9],inactive
same,outcome,[10],inactive
O=C1c2ccccc2C(=O)N1SC(Cl)(Cl)Cl,AC50,[9],11.6 µM (active)
same,outcome,[10],inactive
CC[C@H](C)[C@H]1O[C@]2(C=C[C@@H]1C)C[C@@H]1C[C@@H](C/C=C(\C)[C@@H](O[C@H]3C[C@H](OC)[C@@H](O[C@H]4C[C@H](OC)[C@@H](O)[C@H](C)O4)[C@H](C)O3)[C@@H](C)/C=C/C=C3\CO[C@@H]4[C@H](O)C(C)=C[C@@H](C(=O)O1)[C@]34O)O2 (tested in a mixture with another compound),outcome,[9],inactive
same,outcome,[10],inactive
CCc1ccc(C(=O)NN(C(=O)c2cc(C)cc(C)c2)C(C)(C)C)cc1,outcome,[9],inactive
same,outcome,[10],inactive
O=S1OCC2C(CO1)C1(Cl)C(Cl)=C(Cl)C2(Cl)C1(Cl)Cl (centres undefined),outcome,[1],inactive
same,outcome,[2],inactive
same,outcome,[5],inactive
same,outcome,[6],inactive
same,outcome,[8],inactive
same,AC50,[9],50 µM (active)
same,outcome,[10],inactive
CCCN(CCOc1c(Cl)cc(Cl)cc1Cl)C(=O)n1ccnc1,AC50,[1],0.108 µM (active)
same,outcome,[2],inactive
same,outcome,[3],inactive
same,outcome,[5],inactive
same,outcome,[6],inactive
same,outcome,[7],inactive
same,outcome,[8],inactive
same,AC50,[9],76.5 µM (active)
same,AC50,[10],50 µM (active)
N#Cc1c(Cl)c(Cl)c(Cl)c(C#N)c1Cl,outcome,[9],inactive
same,outcome,[10],inactive
CC1(C)C(C=C(Cl)Cl)C1C(=O)OC(C#N)c1ccc(F)c(Oc2ccccc2)c1 (centres undefined),AC50,[1],1.97 µM (active)
same,outcome,[2],inactive
same,AC50,[3],19.8 µM (active)
same,outcome,[4],inactive
same,outcome,[6],inactive
same,outcome,[8],inactive
same,outcome,[10],inactive
